# ± gives the standard deviation.
# T1: HaloTag-ATRX ADD domain (163-292)
# T1 chain: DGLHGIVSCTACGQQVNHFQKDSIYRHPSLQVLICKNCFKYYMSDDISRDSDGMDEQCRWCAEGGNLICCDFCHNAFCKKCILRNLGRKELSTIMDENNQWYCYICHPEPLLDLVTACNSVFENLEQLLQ
# How the values were obtained:
# Assay in all cases: peptide microarray binding signal (635 nm), min-max normalized on array (fraction of array maximum); higher = stronger binding
# [1] = target: T1, HaloTag-ATRX ADD domain (163-292)
# Experimental: (§1)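 Histone 13-mer peptides were synthesized as cellulose conjugates with a C-terminal 20-atom PEG linker and printed in triplicate on nitrocellulose. The sequence given is the unmodified backbone; PTMs (Kme1/2/3, Kac, Sph/Tph, Rme/Rme2a/Rme2s, Rcit) are listed in the label and the 'peptide modifications' condition. Slides were probed at 4 °C for 1 h with biotin-labelled (HQ)5-HaloTag reader fusions (ATRX-ADD, ING2-PHD) then streptavidin-Alexa647, or with rabbit histone antibodies then anti-rabbit Alexa647. The mean 635 nm signal of the triplicate spots was scaled 0-1 between the lowest and highest values on each array.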
# [2] = target: HaloTag-ING2 PHD (mouse Ing2 200-280)
# Experimental: as §1
# [3] = target: anti-H3K4me3 antibody ab8580
# Experimental: as §1
# [4] = target: anti-H3K9me3 antibody ab8898
# Experimental: as §1
# [5] = peptide region: H2B 17-29, peptide modifications: H2BK28ac, binder concentration: 1:2,000 dilution
# [6] = peptide region: H2B 17-29, peptide modifications: H2BK28ac, binder concentration: 1:10,000 dilution
# [7] = peptide region: H3 1-13, peptide modifications: H3K4me1, binder concentration: 1:2,000 dilution
# [8] = peptide region: H3 1-13, peptide modifications: H3K4me1, binder concentration: 1:10,000 dilution
# [9] = peptide region: H3 1-13, peptide modifications: H3K4me1 H3K9ac, binder concentration: 1:2,000 dilution
# [10] = peptide region: H3 1-13, peptide modifications: H3K4me1 H3K9ac, binder concentration: 1:10,000 dilution
# [11] = peptide region: H3 1-13, binder concentration: 1:2,000 dilution
# [12] = peptide region: H3 1-13, binder concentration: 1:10,000 dilution
# [13] = peptide region: H2B 17-29, peptide modifications: H2BK23ac H2BK28ac, binder concentration: 1:2,000 dilution
# [14] = peptide region: H2B 17-29, peptide modifications: H2BK23ac H2BK28ac, binder concentration: 1:10,000 dilution
binder,measurement,setting,value
AVTKAQKKDGKKR [H2B 17-29 A V T K A Q K K D G K Kac R],peptide microarray binding signal,"[1]; peptide region: H2B 17-29, peptide modifications: H2BK28ac, binder concentration: 50 nM",0.00194 ± 4.1e-05
same,peptide microarray binding signal,"[1]; peptide region: H2B 17-29, peptide modifications: H2BK28ac, binder concentration: 500 nM",0.00486 ± 0.00024
same,peptide microarray binding signal,"[2]; peptide region: H2B 17-29, peptide modifications: H2BK28ac, binder concentration: 10 nM",0.00209 ± 2.4e-05
same,peptide microarray binding signal,"[2]; peptide region: H2B 17-29, peptide modifications: H2BK28ac, binder concentration: 100 nM",0.00142 ± 1.5e-05
same,peptide microarray binding signal,[3]; [5],0.000396 ± 7e-06
same,peptide microarray binding signal,[3]; [6],0.000628 ± 6.7e-06
same,peptide microarray binding signal,[4]; [5],0.000166 ± 3.6e-06
same,peptide microarray binding signal,[4]; [6],0.000346 ± 3.8e-06
ARTKQTARKSTGG [H3 1-13 A R T Kme Q T A R K S T G G],peptide microarray binding signal,"[1]; peptide region: H3 1-13, peptide modifications: H3K4me1, binder concentration: 50 nM",0.00755 ± 0.00014
same,peptide microarray binding signal,"[1]; peptide region: H3 1-13, peptide modifications: H3K4me1, binder concentration: 500 nM",0.0155 ± 0.00093
same,peptide microarray binding signal,"[2]; peptide region: H3 1-13, peptide modifications: H3K4me1, binder concentration: 10 nM",0.0269 ± 0.0015
same,peptide microarray binding signal,"[2]; peptide region: H3 1-13, peptide modifications: H3K4me1, binder concentration: 100 nM",0.112 ± 0.035
same,peptide microarray binding signal,[3]; [7],0.0156 ± 0.0047
same,peptide microarray binding signal,[3]; [8],0.0142 ± 0.0025
same,peptide microarray binding signal,[4]; [7],0.00231 ± 0.00034
same,peptide microarray binding signal,[4]; [8],0.00173 ± 1.7e-05
ARTKQTARKSTGG [H3 1-13 A R T Kme Q T A R Kac S T G G],peptide microarray binding signal,"[1]; peptide region: H3 1-13, peptide modifications: H3K4me1 H3K9ac, binder concentration: 50 nM",0.0172 ± 0.00082
same,peptide microarray binding signal,"[1]; peptide region: H3 1-13, peptide modifications: H3K4me1 H3K9ac, binder concentration: 500 nM",0.0329 ± 0.0029
same,peptide microarray binding signal,"[2]; peptide region: H3 1-13, peptide modifications: H3K4me1 H3K9ac, binder concentration: 10 nM",0.758 ± 0.07
same,peptide microarray binding signal,"[2]; peptide region: H3 1-13, peptide modifications: H3K4me1 H3K9ac, binder concentration: 100 nM",0.727 ± 0.11
same,peptide microarray binding signal,[3]; [9],0.27 ± 0.033
same,peptide microarray binding signal,[3]; [10],0.157 ± 0.018
same,peptide microarray binding signal,[4]; [9],0.00678 ± 0.00086
same,peptide microarray binding signal,[4]; [10],0.00634 ± 0.00026
ARTKQTARKSTGG [H3 1-13 A R T K Q T A R K S T G G],peptide microarray binding signal,"[1]; peptide region: H3 1-13, binder concentration: 50 nM",0.0155 ± 0.00087
same,peptide microarray binding signal,"[1]; peptide region: H3 1-13, binder concentration: 500 nM",0.0263 ± 0.0017
same,peptide microarray binding signal,"[2]; peptide region: H3 1-13, binder concentration: 10 nM",0.0231 ± 0.0017
same,peptide microarray binding signal,"[2]; peptide region: H3 1-13, binder concentration: 100 nM",0.00957 ± 0.0015
same,peptide microarray binding signal,[3]; [11],0.00185 ± 0.00055
same,peptide microarray binding signal,[3]; [12],0.00126 ± 6.5e-05
same,peptide microarray binding signal,[4]; [11],0.00196 ± 0.00012
same,peptide microarray binding signal,[4]; [12],0.000807 ± 1.5e-05
AVTKAQKKDGKKR [H2B 17-29 A V T K A Q Kac K D G K Kac R],peptide microarray binding signal,"[1]; peptide region: H2B 17-29, peptide modifications: H2BK23ac H2BK28ac, binder concentration: 50 nM",0.00348 ± 0.00011
same,peptide microarray binding signal,"[1]; peptide region: H2B 17-29, peptide modifications: H2BK23ac H2BK28ac, binder concentration: 500 nM",0.00929 ± 0.00055
same,peptide microarray binding signal,"[2]; peptide region: H2B 17-29, peptide modifications: H2BK23ac H2BK28ac, binder concentration: 10 nM",0.00442 ± 0.00046
same,peptide microarray binding signal,"[2]; peptide region: H2B 17-29, peptide modifications: H2BK23ac H2BK28ac, binder concentration: 100 nM",0.00312 ± 0.00011
same,peptide microarray binding signal,[3]; [13],0.002 ± 0.00012
same,peptide microarray binding signal,[3]; [14],0.000799 ± 8.3e-06
same,peptide microarray binding signal,[4]; [13],0.000529 ± 1.3e-05
same,peptide microarray binding signal,[4]; [14],0.000634

# Reference: the supplement of paper PMC4022240
